This is a sample that favours compounds with a hit; in the whole collection about 2.4% have one here.
HTR2A ag – mouse Htr2a agonists via beta-arrestin recruitment, primary screen, cell-based, luminescence. activation, % at 7.6 µM. 5-hydroxytryptamine receptor 2A (Mus musculus), P35363. 0.66% of 360,000 active. AID 624169, 2012. CHO-K1 mHTR2A beta-arrestin complementation; percent of 30 µM serotonin response;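 active = activation above a run cutoff, the mean activation of all tested compounds plus 3 SD, cut at about 14% in these data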;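 note: 0% = plate median of compound wells and 100% = 30 µM serotonin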
TLR9-MyD88 inh – inhibitors of TLR9-MyD88 association in cells, primary screen, cell-based, CHO, BLA complementation, fluorescence | CCF4 FRET ratio | inhibition, % at 4.98 µM | 0.21% of 340,000 active;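 active = inhibition above the mean over all tested compounds plus 3 SD, cut at about 21% in these data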;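 note: 0% = DMSO only wells and 100% = clavulanate BLA inhibitor control wells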
ANO1 activ – TMEM16A chloride channel activators or potentiators, primary screen, cell-based, HTS. Anoctamin-1 (Mus musculus), Q8BHY3. HEK293 TMEM16A/YFP-H148Q/I152L, iodide quench fluorescence; hits give low values. B-score at 10 µM. 0.3% of 340,000 active. AID 623877, 2012;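 active = fluorescence-ratio B-score plate-corrected deviation score at least 3 library SD below zero, with starting fluorescence score within 5 deviations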;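 note: channel opened by trigger with iodide after compound preincubation; score built on the fluorescence ratio of max minus min over baseline; more negative score means more quench and so TMEM16A activation or potentiation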
TLR4-MyD88 BLA – inhibitors of TLR4-MyD88 association in cells, primary screen, cell-based, HeLa CL3-4, BLA complementation, FRET ratio; 0.18% of 200,000 active; Toll-like receptor 4 (Homo sapiens) + Myeloid differentiation primary response protein …; inhibition, % at 8.4 µM; HeLa CL3-4 TLR4/MyD88 BLA complementation; in the data active = inhibition above about 25%;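 note: 0% = vehicle and 100% = reference inhibitor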
TMEM16A inh – TMEM16A chloride channel inhibitors, primary screen, cell-based, HTS; Anoctamin-1 (Mus musculus), Q8BHY3; HEK293 TMEM16A/YFP iodide influx fluorescence, ionomycin; normalized B-score (activity score, 25-100; higher = stronger inhibition) at 10 µM; 1.2% of 310,000 active;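 active = ratio plate-corrected score three or more library SD toward inhibition, starting fluorescence score within five deviations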;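 note: score derived from kinetic fluorescence span divided by baseline fluorescence per well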
NOD2 RIPK2 PPI – NOD2-RIPK2 binding disruptors in cells, primary screen, fluorescence, CHO cells, BLA complementation. Receptor-interacting serine/threonine-protein kinase 2 (Homo sapiens), O43353. CCF4 ratio. inhibition, % at 4.98 µM. 0.38% of 360,000 active. AID 624267, 2012; in the data active = inhibition above about 21%;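 note: 0% = vehicle only and 100% = reference blocker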
Target sequence (O43353 whole entry, looked up): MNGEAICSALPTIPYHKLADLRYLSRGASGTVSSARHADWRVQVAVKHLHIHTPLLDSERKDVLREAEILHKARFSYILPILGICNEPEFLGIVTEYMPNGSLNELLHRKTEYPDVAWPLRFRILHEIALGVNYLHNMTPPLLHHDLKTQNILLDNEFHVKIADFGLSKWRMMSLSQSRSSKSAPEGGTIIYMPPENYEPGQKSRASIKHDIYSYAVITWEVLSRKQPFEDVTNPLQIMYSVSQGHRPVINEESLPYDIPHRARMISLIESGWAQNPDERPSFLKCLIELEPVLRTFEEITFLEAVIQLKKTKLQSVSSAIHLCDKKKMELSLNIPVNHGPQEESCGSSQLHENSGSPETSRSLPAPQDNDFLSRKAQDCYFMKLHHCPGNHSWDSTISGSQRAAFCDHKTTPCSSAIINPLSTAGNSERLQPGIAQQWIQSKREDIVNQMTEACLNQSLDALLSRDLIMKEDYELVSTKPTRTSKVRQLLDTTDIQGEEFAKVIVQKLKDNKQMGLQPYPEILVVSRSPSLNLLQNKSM
NOD2-RIPK2 conf – NOD2-RIPK2 binding disruptors, retest, confirmation, fluorescence, CHO cells, BLA complementation, triplicate | shares compounds with NOD2 RIPK2 PPI | CCF4 FRET | inhibition, % at 4.98 µM | 70% of 1,200 active;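 active = mean inhibition across replicates above a set limit taken from the earlier primary screen, cut at about 21% in these data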;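 note: 0% = DMSO-only wells and the high end = clavulanate BLA-blocked wells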
BLA counter – hits BLA reporter in NOD2-RIPK2 inhibitor counterscreen; 57% of 1,200 active; AID 624371; shares compounds with NOD2 RIPK2 PPI; CHO BLA reporter, CCF4 FRET ratio; inhibition, % at 4.98 µM;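 active = mean inhibition above the low-control mean inhibition plus three low-control SD, cut at about 11% in these data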;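 note: 0% = DMSO only wells and 100% = clavulanate high control wells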
* hit, by the source's call; i = inactive; x = not tested or not shown.

SMILES	HTR2A ag	TLR9-MyD88 inh	ANO1 activ	TLR4-MyD88 BLA	TMEM16A inh	NOD2 RIPK2 PPI	NOD2-RIPK2 conf	BLA counter
COc1ccc(NC2=CC(=O)CC(C)(C)C2)cc1OC	1	-5	i	11	i	23*	-11	-3
Cc1sc2nc(CN3CCOCC3)nc(Cl)c2c1C	7	1	i	7	i	1	x	x
CC(NC(=O)c1cccs1)C(c1cccs1)N1CCN(c2ccccc2)CC1 (configuration not stated)	-3	-6	i	0	i	-1	x	x
C=CCNC1=C(Cl)C(=O)N(c2cccc(Cl)c2Cl)C1=O	-6	6	i	6	i	22*	8	8
C=C1C(=O)[C@]23C[C@H]1CCC2[C@@]1(C)C(C[C@@H]3O)[C@](C)(C(=O)OC)CC[C@@H]1OC(C)=O (some centres not stated)	-2	x	x	x	x	93*	93*	22*
O=C(Nc1ccc2c(c1)OCCO2)C(c1ccccc1F)n1c(=O)c(-c2cc3ccccc3[nH]2)nc2ccccc21 (configuration not stated)	-5	x	x	x	x	49*	45*	67*
CCOc1ccc(CCNC(=O)c2nnn(CC(=O)Nc3ccc(OC)c(OC)c3)c2N)cc1OCC	-1	-1	i	x	i	10	x	x
O=C(c1ccc(OC2CCN(C/C=C/c3ccc(F)cc3)CC2)cc1)N1CCCC1	-7	1	i	x	i	12	x	x
O=C(C1=NN(c2ccccc2)C2C(=O)N(c3ccccc3)C(=O)C12)c1ccccc1 (configuration not stated)	-4	9	i	22	i	16	x	x
Cc1ccc(N(CC(=O)NC2CCCC2)C(=O)Cn2nnc(-c3ccccc3F)n2)cc1	3	4	i	x	i	-7	x	x
COc1ccc(C2=NCC(CSc3nccc(=O)[nH]3)S2)cc1 (configuration not stated)	2	-19	i	3	i	-6	x	x
CSc1ccccc1C(=O)NC1CCSc2ccccc21 (configuration not stated)	0	-5	i	x	i	5	x	x
COc1ccc(/C=C2\CN(Cc3ccccc3)C/C(=C\c3ccc(OC)c(O)c3)C2=O)cc1O	-4	10	i	x	i	26*	27*	5
CCNc1nc(NCC)nc(OCCOC(=O)COc2ccc(Cl)cc2Cl)n1	-3	-3	i	-12	i	3	x	x
O=C(CCNS(=O)(=O)c1c(Cl)cccc1Cl)OCC(=O)c1ccccc1	-5	0	i	-4	i	67*	7	-3
CCSc1nnc2c3cc(CC)ccc3n(C)c2n1	4	0	i	x	i	-3	x	x
CCOC(=O)C1CCN(S(=O)(=O)c2ccc3c4c(cccc24)C(=O)N3CC)CC1	2	-1	i	x	x	24*	24*	24*
CC(C)NS(=O)(=O)c1ccc(OCC(=O)N2CCN(c3ccccc3)CC2)cc1	0	2	i	7	i	68*	-6	-3
CCOC(=O)C1CCN(Cc2ccc(OC)cc2OC)CC1	2	2	i	-1	i	-4	x	x
O=c1c2ccc(F)cc2sn1-c1ccccc1	8	14	x	x	x	36*	46*	8
O=C(Cn1ncc(Cl)c(Cl)c1=O)N1CCN(S(=O)(=O)c2ccc3ccccc3c2)CC1	-1	11	i	19	i	50*	68*	15*
